In PubChem BioAssay (NCATS):
“And” between values parts separate entries of the source, which are not always exact repeats. Equal entries are not always repeated. Results filed as inconclusive are left out. The source made the active and inactive calls. The call rests on the fitted dose curve; in most records, active means well fitted inhibition curve with a large enough effect; inconclusive means small, poorly fitted or top-dose-only effect; inactive means flat fitted curve, though single readings scatter.

Legend:
GB4 = experiment: qHTS profiling for inhibitors of Plasmodium falciparum proliferation (AID 504749); conditions: P. falciparum in erythrocytes, SYBR Green DNA, 72 h; series mostly up to 28.7 µM
In short: (§1)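 Parasite proliferation within erythrocytes, 72 h exposure. Endpoint: SYBR Green I fluorescence after overnight lysis at room temperature. Controls: 0.29 uM artemisinin, DMSO.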

ICS = experiment: as above; conditions: P. falciparum in erythrocytes, SYBR Green DNA, 72 h; series mostly up to 28.7 µM
In short: as §1

N140 = experiment: as above; conditions: P. falciparum in erythrocytes, SYBR Green DNA, 72 h; series mostly up to 28.7 µM
In short: as §1

P93_24 = experiment: as above; conditions: P. falciparum in erythrocytes, SYBR Green DNA, 72 h; series mostly up to 28.7 µM
In short: as §1

P94_40 = experiment: as above; conditions: P. falciparum in erythrocytes, SYBR Green DNA, 72 h; series mostly up to 28.7 µM
In short: as §1

PAD = experiment: as above; conditions: P. falciparum in erythrocytes, SYBR Green DNA, 72 h; series mostly up to 28.7 µM
In short: as §1

PC15 = experiment: as above; conditions: P. falciparum in erythrocytes, SYBR Green DNA, 72 h; series mostly up to 28.7 µM
In short: as §1

PC49 = experiment: as above; conditions: P. falciparum in erythrocytes, SYBR Green DNA, 72 h; series mostly up to 28.7 µM
In short: as §1

SC27B = experiment: as above; conditions: P. falciparum in erythrocytes, SYBR Green DNA, 72 h; series mostly up to 28.7 µM
In short: as §1

TAB109 = experiment: as above; conditions: P. falciparum in erythrocytes, SYBR Green DNA, 72 h; series mostly up to 28.7 µM
In short: as §1

TAB113 = experiment: as above; conditions: P. falciparum in erythrocytes, SYBR Green DNA, 72 h; series mostly up to 28.7 µM
In short: as §1

TAB165 = experiment: as above; conditions: P. falciparum in erythrocytes, SYBR Green DNA, 72 h; series mostly up to 28.7 µM
In short: as §1

W2 = experiment: as above; conditions: P. falciparum in erythrocytes, SYBR Green DNA, 72 h; series mostly up to 28.7 µM
In short: as §1

HEK293 = experiment: Cytotoxic Profiling of Annotated Libraries Using Quantitative High-Throughput Screening (AID 1296008); conditions: Five cell lines viability, CellTiter-Glo ATP luminescence, 48-72 h; max response: hits give low values; on max response: on the % scale 0 is the no-effect control and ±100 the full control effect
In short: (§2)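 Compounds were pin-transferred onto cells and incubated 48 or 72 hr at 37 degree Celsius, 95% humidity. CellTiter-Glo was added, plates sat 10 min at room temperature, then ATP-coupled luminescence was imaged as the viability read-out.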

KB-3-1 = experiment: as above; conditions: Five cell lines viability, CellTiter-Glo ATP luminescence, 48-72 h; max response: hits give low values
In short: as §2

HB3 = experiment: qHTS profiling for inhibitors of Plasmodium falciparum proliferation (AID 504749); conditions: P. falciparum in erythrocytes, SYBR Green DNA, 72 h; series mostly up to 28.7 µM
In short: as §1

JCK = experiment: as above; conditions: P. falciparum in erythrocytes, SYBR Green DNA, 72 h; series mostly up to 28.7 µM
In short: as §1

PC26 = experiment: as above; conditions: P. falciparum in erythrocytes, SYBR Green DNA, 72 h; series mostly up to 28.7 µM
In short: as §1

HaCat = experiment: Cytotoxic Profiling of Annotated Libraries Using Quantitative High-Throughput Screening (AID 1296008); conditions: Five cell lines viability, CellTiter-Glo ATP luminescence, 48-72 h; max response: hits give low values; on max response: on the % scale 0 is the no-effect control and ±100 the full control effect
In short: as §2

CRL-7250 = normal cell line; experiment: as above; conditions: Five cell lines viability, CellTiter-Glo ATP luminescence, 48-72 h; max response: hits give low values
In short: as §2
Further: nearly all actives have a fitted effect of over 60% in size.
Potency means the concentration at half of the fitted maximal effect.

COc1c(C)c2c(c(O)c1C/C=C(\C)CCC(=O)O)C(=O)OC2
inactive: Potency (PC15) | Potency (PC49) | max response (KB-3-1) -17.8%
active: Potency (GB4) 5.1 µM | Potency (ICS) 3.55 µM | Potency (N140) 3.16 µM | Potency (P93_24) 2.82 µM | Potency (P94_40) 3.16 µM | Potency (PAD) 3.16 µM | Potency (SC27B) 2.24 µM | Potency (TAB109) 2.82 µM | Potency (TAB113) 3.98 µM | Potency (TAB165) 1.58 µM | Potency (W2) 2.56 µM | Potency (HEK293) 0.944 µM

CCN(CC)C(=O)/C(C#N)=C/c1cc(O)c(O)c([N+](=O)[O-])c1
inactive: Potency (GB4) | Potency (HB3) | Potency (JCK) | Potency (N140) | Potency (P93_24) | Potency (P94_40) | Potency (PAD) | Potency (PC15) | Potency (PC26) | Potency (PC49) | Potency (SC27B) | Potency (TAB109) | Potency (TAB113) | Potency (W2) | max response (HEK293) -12.8% | max response (HaCat) -5.03% | max response (KB-3-1) 3.63%

CCN(CC)CCOc1ccc(C(O)(Cc2ccc(Cl)cc2)c2ccc(C)cc2)cc1 (configuration not stated)
active: Potency (GB4) 13.5 µM | Potency (ICS) 8.91 µM | Potency (P93_24) 8.91 µM | Potency (TAB165) 10 µM | Potency (W2) 6.01 µM | Potency (HEK293) 9.44 µM | Potency (KB-3-1) 16.4 µM

C[C@@H](CN(C)C)CN1c2ccccc2Sc2ccccc21
inactive: Potency (HB3) | Potency (JCK) | Potency (P93_24) | Potency (PAD) | Potency (PC15) | Potency (PC49) | Potency (SC27B) | Potency (TAB109) | Potency (TAB113) | Potency (TAB165) | max response (HaCat) -0.198% | max response (KB-3-1) -9.85%

Clc1ccc2c(c1)CCc1cccnc1C2=C1CCNCC1
active: Potency (ICS) 11.2 µM | Potency (PC26) 13.5 µM | Potency (W2) 3.38 µM
inactive: Potency (HB3) | Potency (JCK) | Potency (SC27B) | max response (HaCat) -1.5% | max response (KB-3-1) -7.06%

Cc1cc(N)c2cc(NC(=O)Nc3ccc4nc(C)cc(N)c4c3)ccc2n1
active: Potency (GB4) 7.57 µM | Potency (HB3) 4.47 µM | Potency (ICS) 5.01 µM | Potency (JCK) 11.2 µM | Potency (N140) 11.2 µM | Potency (P94_40) 12.6 µM | Potency (PAD) 12.6 µM | Potency (SC27B) 12.6 µM | Potency (TAB109) 12.6 µM | Potency (TAB113) 10 µM | Potency (TAB165) 5.62 µM | Potency (W2) 0.849 µM
inactive: max response (HaCat) -0.42% | max response (KB-3-1) -4.37%

NC(=NCCCCCCN=C(N)/N=C(\N)Nc1ccc(Cl)cc1)/N=C(\N)Nc1ccc(Cl)cc1
active: Potency (GB4) 1.07 µM | Potency (HB3) 4.47 µM | Potency (ICS) 0.355 µM | Potency (JCK) 3.98 µM | Potency (N140) 0.004 µM | Potency (P93_24) 1 µM | Potency (P94_40) 3.55 µM | Potency (PAD) 3.16 µM | Potency (PC15) 2 µM | Potency (PC26) 3.79 µM | Potency (PC49) 3.16 µM | Potency (SC27B) 0.891 µM | Potency (TAB109) 3.98 µM | Potency (TAB113) 2 µM | Potency (TAB165) 0.794 µM | Potency (W2) 0.849 µM | Potency (HEK293) 7.5 µM and 7.31 µM | Potency (KB-3-1) 8.2 µM

CNCC[C@@H](Oc1ccccc1C)c1ccccc1
inactive: max response (HaCat) 1.42% | max response (KB-3-1) -7.4%

CCCCCCCCCCCCCCCC[N+](C)(C)CCN(Cc1ccc(OC)cc1)c1ncccn1
active: Potency (HEK293) 9.44 µM
inactive: Potency (HB3) | Potency (JCK) | Potency (P94_40) | Potency (PAD) | Potency (PC26) | Potency (PC49) | max response (KB-3-1) -4.99%

CC(=O)OCC(=O)[C@@]1(OC(C)=O)[C@@H](C)C[C@H]2[C@@H]3C[C@H](F)C4=CC(=O)C=C[C@]4(C)[C@@]3(F)[C@@H](O)C[C@@]21C
active: Potency (ICS) 11.2 µM | Potency (W2) 6.01 µM
inactive: Potency (HB3) | Potency (JCK) | Potency (PC15) | Potency (PC26) | Potency (PC49) | Potency (SC27B) | Potency (TAB109) | Potency (TAB165) | outcome (CRL-7250) | max response (KB-3-1) 6.89%

COc1cc(N)c(Cl)cc1C(=O)NC1CCN(CCCOc2ccc(F)cc2)CC1OC (configuration not stated)
inactive: max response (HaCat) -1.88% | max response (KB-3-1) 6.35%

CC(C)(C)CC(C)(C)c1ccc(OCCOCC[N+](C)(C)Cc2ccccc2)cc1
active: Potency (GB4) 3.38 µM | Potency (HB3) 6.31 µM | Potency (ICS) 1.26 µM | Potency (JCK) 6.31 µM | Potency (N140) 3.98 µM | Potency (P93_24) 6.31 µM | Potency (P94_40) 5.01 µM | Potency (PAD) 8.91 µM | Potency (PC15) 5.01 µM | Potency (PC26) 4.26 µM | Potency (PC49) 6.31 µM | Potency (SC27B) 5.62 µM | Potency (TAB109) 5.62 µM | Potency (TAB113) 3.55 µM | Potency (TAB165) 3.16 µM | Potency (W2) 1.2 µM | Potency (HEK293) 6.68 µM and 8.2 µM | Potency (KB-3-1) 20.6 µM

CCN(CC)CCOC(=O)C(c1ccccc1)C1CCCCC1 (configuration not stated)
inactive: Potency (HB3) | Potency (JCK) | Potency (N140) | Potency (P94_40) | Potency (PC49) | Potency (SC27B) | Potency (TAB109) | Potency (TAB165) | outcome (HaCat) | max response (KB-3-1) -2.77%
active: Potency (W2) 7.57 µM

Cc1c(C)n(CCN(C)C)c2ccc(C(=O)OCCN(C)C)cc12
inactive: Potency (HB3) | Potency (JCK) | Potency (N140) | Potency (P93_24) | Potency (P94_40) | Potency (PAD) | Potency (PC15) | Potency (PC26) | Potency (PC49) | Potency (SC27B) | Potency (TAB109) | Potency (TAB113) | Potency (TAB165) | outcome (HaCat) | max response (KB-3-1) 2.08%

O=c1c(-c2ccccc2)c1-c1ccccc1
active: Potency (GB4) 10.7 µM | Potency (HB3) 11.2 µM | Potency (ICS) 4.47 µM | Potency (N140) 11.2 µM | Potency (PC26) 12 µM | Potency (SC27B) 11.2 µM | Potency (TAB165) 10 µM | Potency (W2) 15.1 µM | Potency (HEK293) 23.7 µM

CC(=O)OCC(=O)[C@@]12N=C(C)O[C@@H]1C[C@H]1[C@@H]3CCC4=CC(=O)C=C[C@]4(C)[C@H]3[C@@H](O)C[C@@]12C
inactive: outcome (HEK293) | outcome (HaCat) | max response (KB-3-1) 7.15%

O=C(N/N=C/c1ccccc1O)c1ccncc1
active: Potency (ICS) 3.55 µM | Potency (P93_24) 10 µM | Potency (P94_40) 10 µM | Potency (TAB109) 12.6 µM | Potency (TAB165) 5.62 µM | Potency (W2) 6.01 µM
inactive: Potency (JCK) | Potency (PC15) | Potency (PC49) | max response (HaCat) -6.14% | max response (KB-3-1) 8.17%
